# Measurements from PubChem BioAssay (NCATS).
# Records with an inconclusive call do not appear. Where a call stands in place of a potency, no number is given. Unmarked numbers belong to inactive results. Activity calls are given as the source filed them. Calls follow the shape of the dose curve; as a rule, active = well fitted inhibition curve with a large enough effect; inconclusive = small, poorly fitted or top-dose-only effect; inactive = flat fitted curve, though single readings scatter.
# Assay: P-glycoprotein substrates identified in KB-8-5-11 adenocarcinoma cell line, qHTS therapeutic library screen (AID 1346987); also: nearly all actives have a fitted effect of over 65% in size
# Details: KB-8-5-11 (P-gp overexpressing) viability, CellTiter-Glo, 72 h; series mostly up to 44.5 µM
# Summary of the method: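 Steps: plate 500 KB-8-5-11 cells/well in DMEM + 10% FCS (colchicine removed); pin compounds in dose-response; incubate 72 h, 37 degree C, 5% CO2; add CellTiter-Glo, 5 min; read luminescence.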
# Potency is read from the fitted curve at half-maximal effect.
SMILES,Potency,outcome,"activity change, negative = cytotoxicity"
CCN1C[C@]2(OC(=O)c3ccccc3NC(C)=O)CC[C@H](OC)[C@@]34[C@@H]2C[C@@H]([C@@H]13)[C@@]1(O)C[C@H](OC)[C@H]2C[C@@H]4[C@]1(O)[C@H]2OC,inactive,,
COc1cc(C)[nH]c(=O)c1CNC(=O)c1c(C)n([C@H](C)C2CCOCC2)c2ccccc12,inactive,,
COC1CC(OC2CCC3(C)C(=CCC4C3CCC3(C)C(C(C)OC5OC(COC6OC(CO)C(O)C(O)C6O)C(O)C(O)C5O)CCC43O)C2)OC(C)C1OC1OC(C)C(O)C(OC)C1O (centres undefined),,inactive [at 9.29 µM],
OCCCCC#Cc1cncc(OC[C@@H]2CCN2)c1,inactive,,
CC(C)[C@@H](CN1CC[C@@](C)(c2cccc(O)c2)[C@@H](C)C1)NC(=O)[C@H]1Cc2ccc(O)cc2CN1,inactive,,
C=CC(C)(C)c1[nH]c2cccc3c2c1C[C@@H]1[C@@H]3[C@@H](OC(C)=O)[C@H](C)CN1C,inactive,,
CCN1CC2(COC)C3[C@@H](OC)C4C1C3(C1C[C@]3(O)[C@H](OC(=O)c5ccccc5)C1[C@]4(OC(C)=O)[C@@H](O)[C@@H]3OC)[C@H](OC)C[C@H]2O (some centres undefined),inactive,,
O=C(N1CCOCC1)N1CCN(c2ccc(Cl)cc2)CC1,inactive,,
COc1c(C(C)C)cc2c(c1O)[C@@]1(C(=O)O)CCCC(C)(C)C1CC2 (some centres undefined),inactive,,
C=CC(C)(O)CC/C=C(\C)C(=O)O[C@H]1[C@H](O)[C@@H](CO)O[C@@H](OC(=O)[C@]23CCC(C)(C)CC2C2=CCC4[C@@]5(C)CC[C@H](O[C@@H]6O[C@H](CO[C@@H]7OC[C@H](O)[C@H](O)[C@H]7O[C@@H]7OC[C@@H](O)[C@H](O)[C@H]7O)[C@@H](O)[C@H](O)[C@H]6O)C(C)(C)C5CC[C@@]4(C)[C@]2(C)CC3)[C@@H]1OC1OC(C)C(O[C@@H]2OC[C@@H](O)[C@H](O[C@@H]3OC[C@@H](O)[C@H](O)[C@H]3O)[C@H]2O)C(O)C1O (some centres undefined),,,3.69% [at 9.29 µM]
CC(=O)OC12C(O)C(C)C3(O)C4C=C(C)C(=O)C4CC(CO)=CC3C1C2(C)C (centres undefined),inactive,,
C/C=C(\C)C(=O)OC1C(C)OC(OC2C(C)OC(OC3CCC4(C)C(=CCC5C4CCC4(C)C(C(C)OC6OC(COC7OC(CO)C(O)C(O)C7O)C(O)C(O)C6O)CCC54O)C3)CC2OC)C(O)C1OC (centres undefined),,,7.92% [at 9.29 µM]
COC(=O)N1CCN(C(=O)Cc2ccc(Cl)c(Cl)c2)[C@@H](CN2CCCC2)C1,inactive,,
CC12CCC3C(CCC4(O)CC(O)CCC34C=O)C1(O)CCC2C1=CC(=O)OC1 (centres undefined),651 nM (active),,
